The list is not random: actives were taken first. Their share in the collection is about 2.4%.
Cruzain noTriton – cruzain (T. cruzi) inhibition without detergent; purified cruzain, Z-FR-AMC fluorescence, no detergent; P25779; Potency, µM, for the others: max response, negative = inhibition, hits mostly inhibitors; 2.3% of 200,000 active; AID 1476;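 note: plate controls were enzyme without inhibitor for no effect and buffer without enzyme for full effect; nearly all actives have a fitted effect of over 40% in size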
Target sequence (P25779 123-467 limits assumed): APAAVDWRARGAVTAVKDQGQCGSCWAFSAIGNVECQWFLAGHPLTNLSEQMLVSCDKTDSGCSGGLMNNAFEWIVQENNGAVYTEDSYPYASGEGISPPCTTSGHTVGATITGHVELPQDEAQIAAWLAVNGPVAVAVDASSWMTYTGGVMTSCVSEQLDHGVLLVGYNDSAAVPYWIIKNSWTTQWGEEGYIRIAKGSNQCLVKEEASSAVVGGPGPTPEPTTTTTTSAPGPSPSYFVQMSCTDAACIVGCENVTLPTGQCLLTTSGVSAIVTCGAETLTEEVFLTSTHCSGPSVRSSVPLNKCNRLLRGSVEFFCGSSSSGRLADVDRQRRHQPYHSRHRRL
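Purified cruzain at 1.5 nM, pre-incubated 15 min with compound at room temperature in 100 mM sodium acetate pH 5.5, 5 mM DTT, 0.00005% Triton X-100. Reaction started with 2 uM Z-FR-AMC; AMC fluorescence increase over 60 s gives rate.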
Cruzain Triton – cruzain (T. cruzi) inhibition with detergent | P25779 | 0.43% of 200,000 active | purified cruzain, Z-FR-AMC fluorescence, 0.01% Triton | Potency, µM, without a hit: max response, negative = inhibition, usual class: inhibitors;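 note: plate controls were neutral wells for no effect and buffer without enzyme for full effect; nearly all actives have a fitted effect of over 40% in size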
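In this qHTS format, compounds are incubated with 1.5 nM cruzain for 15 min at room temperature before 2 uM Z-FR-AMC is added. Release of AMC is followed at 360/450 nm, and progress is taken as the 60 s fluorescence difference.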
* hit, by the source's call; ? = inconclusive. Calls come from the whole dose curve; as a rule, active = well fitted curve in the direction sought with a large enough effect; inconclusive = small, poorly fitted or top-dose-only effect, or another doubt; inactive = no such curve, though single readings can be large; an effect the other way counts as inactive or inconclusive. Potency is the fitted concentration of half-maximal effect.

SMILES	Cruzain noTriton	Cruzain Triton
N#C/C(=C\C=C\c1ccccc1[N+](=O)[O-])c1nc(-c2ccc3c(c2)OCO3)cs1	20µM*	2%
O=c1cc(-c2ccccc2Cl)oc2cc(O)cc(O)c12	-5%	-10%
COc1cc2c(cc1O)C[C@H]1c3c(cc(OC)c(O)c3-2)CCN1C	0%	-4%
CCCCCCn1c(CNC(=O)c2ccccc2)nc2ccccc21	-12%	-4%
O=C1N/C(=N\N=C\c2cccs2)SC1Cc1ccc(Cl)cc1 (configuration not stated)	2.5µM*	-6%
CCSc1nnc(NC(=O)c2cc(C)on2)s1	-11%	-1%
CCOC(=O)c1oc2ccccc2c1NC(=O)c1ccc(S(=O)(=O)N(C)C)cc1	-11%	-6%
COC(=O)c1ccc2c(=O)n3c(nc2c1)SCC(c1ccccc1)=N3	-2%	0%
O=C1c2ccccc2C(=O)N1OS(=O)(=O)c1ccccc1	7.9µM*	?
COC(=O)c1c(NC(=O)c2cccs2)sc2c1CCC(C)C2 (configuration not stated)	-4%	-2%
Cn1c(C(=O)NCc2ccccc2F)cc2oc3ccccc3c21	-9%	-12%
CN1c2ccccc2C(C)(C)C12C=Nc1c(cc(N3CCOCC3)c3ccccc13)O2 (configuration not stated)	25µM*	1%
O=C(CSc1nc2ccccc2o1)Nc1nc(-c2ccccc2)c(-c2ccccc2)s1	13µM*	-1%
COC(=O)c1sccc1NC(=O)c1cc2c(s1)CCCC2	-13%	-4%
Cc1ccc2[nH]c3c(NCCN4CCOCC4)ncnc3c2c1	20µM*	-26%
COc1ccc(CNc2ccnc(-c3ccccc3Cl)n2)c(OC)c1	-6%	-2%
CSc1nc2c(c(=O)[nH]1)C(c1cccs1)C1=C(CCCC1=O)N2 (configuration not stated)	3%	-1%
O=C(CSc1nc(-c2ccccc2)c(-c2ccccc2)o1)Nc1nnc(-c2ccccc2)s1	10µM*	-4%
CCc1nnc(/N=C/c2c(O)n(-c3ccc(Cl)cn3)c(=O)c3ccccc23)s1	?	-7%
Cc1cccc(-c2nnc(SCC(=O)Nc3cccc(C(=O)N4CCOCC4)c3)n2C)c1	0%	1%
Cc1cccc(CN2C(=O)N/C(=C/c3cc(C)n(-c4ccccn4)c3C)C2=O)c1	25µM*	-6%
O=C(Nc1nnc(SCc2ccc(Cl)cc2)s1)c1ccco1	?	6%
Cc1ccc(S(=O)(=O)c2c(N)n(/N=C/c3ccco3)c3nc4ccccc4nc23)cc1C	16µM*	-22%
CC(Nc1oc(-c2ccc(COc3ccccc3)o2)nc1C#N)c1ccccc1 (configuration not stated)	20µM*	-3%
N#Cc1ccc(Oc2ccc(/C=N/O)cn2)cc1	-1%	2%
SMILES	Cruzain noTriton	Cruzain Triton
COc1ccc(NC(=O)CN2C(=O)C(C)N=C(c3ccccc3)c3ccccc32)cc1OC (configuration not stated)	?	-1%
O=C(NC1CCCc2ccccc21)c1cccc(S(=O)(=O)N2CCN(c3ccccc3)CC2)c1 (configuration not stated)	?	-2%
COc1ccc(C(=O)On2c(-c3ccc(Br)cc3)nc3ccccc3c2=O)cc1	?	-2%
O=P(/C(=N/O)N1CCCCC1)(N1CCOCC1)N1CCOCC1	-4%	-5%
O=C1c2ccccc2C(Nc2ccc3c(c2)OCO3)N1Cc1ccc2c(c1)OCO2 (configuration not stated)	25µM*	-4%
N#Cc1cccc(-c2nnc(SCc3ccccc3C#N)o2)c1	3%	-2%
O=C1c2ccccc2C(Nc2cccnc2)N1Cc1ccc2c(c1)OCO2 (configuration not stated)	-2%	-1%
N#Cc1c(NC(=O)CSc2nc(-c3ccccc3)cc(C(F)(F)F)n2)sc2c1CCC2	?	-9%
N#Cc1nc(-c2ccc(COc3ccccc3)o2)oc1NCc1ccccc1	-24%	-4%
COc1ccc(/C=N/N2C(=O)c3ccccc3C2=O)cc1	-2%	0%
O=C(O)Cn1nc(C(F)(F)F)c2c1CCCCC2	-2%	-1%
CC(C)n1cc(/C=C2/SC(=O)N(CC(=O)Nc3ccc4c(c3)OCO4)C2=O)c2ccccc21	10µM*	2%
CCc1nnc(NC(=O)CSc2nnc(-c3ccc(S(=O)(=O)N(CC)CC)cc3)n2CC)s1	?	2%
Cc1ccccc1NC(=O)CSc1nc2c(c(-c3ccco3)c1C#N)CCCC2	7.9µM*	-5%
COc1ccc(OC)c(NC(=O)C2CC(C)=C(C)CC2C(=O)O)c1 (configuration not stated)	-8%	5%
CC(C)C(NC(=O)c1ccccc1Cl)C(=O)OCc1nc2scc(-c3ccccc3Cl)c2c(=O)[nH]1 (configuration not stated)	25µM*	-12%
CC(=O)Nc1cccc(-c2cn3cccnc3n2)c1	-14%	-14%
Cc1ccc2nc(-c3ccc(NC(=O)CCN4C(=O)c5ccccc5C4=O)cc3)sc2c1	?	4%
NC(=O)[C@@H]1CCNc2c(I)cc([N+](=O)[O-])cc2C(=O)N[C@@H](CO)C(=O)N[C@@H](Cc2ccc(O)cc2)C(=O)N1	13%	-10%
Cc1sc2nc(SCc3nc4ccccc4[nH]3)n(Cc3ccco3)c(=O)c2c1C	32µM*	-2%
CCOC(=O)CC(=O)CSc1nnc2c(n1)[nH]c1ccccc12	?	-3%
N#C/C(=C\c1ccc(Oc2ccc(C(F)(F)F)cc2[N+](=O)[O-])cc1)c1nc2ccccc2[nH]1	?	2%
O=C(CN1CCN(c2ccccn2)CC1)N(c1ccccc1)c1ccc2ccccc2c1	1%	-7%
Cc1ccc(-c2nc3cccnc3s2)cc1NC(=O)Cc1ccccc1	25%	3%
O=C1N/C(=N\N=C\c2cccs2)SC1Cc1cccc(Cl)c1 (configuration not stated)	?	-3%
SMILES	Cruzain noTriton	Cruzain Triton
CCOc1ccc(-c2nnn(CC(=O)NCc3ccc(OC)cc3)n2)cc1OCC	24%	0%
CCOC(=O)c1[nH]c2c(c1Cc1ccccc1C)C(=O)CC(c1cc(OC)ccc1OC)C2 (configuration not stated)	-5%	-4%
CCc1ccccc1NC(=O)c1ccc2c(c1)N(Cc1cc(C)ccc1C)C(=O)c1ccccc1S2(=O)=O	16µM*	0%
Cc1ccc(-n2c(C)cc(/C=N/Nc3ccc([N+](=O)[O-])cn3)c2C)cc1	7.9µM*	-6%
Cc1ccc2ncnc(NCCCN3CCOCC3)c2c1	8%	-1%
CN(C)C(=O)CSc1nnc(C23CC4CC(CC(C4)C2)C3)o1	11%	3%
CS(=O)(=O)N1CCc2cc(-c3csc(NC(=O)C(c4ccccc4)c4ccccc4)n3)ccc21	7.9µM*	2%
CCc1nnc(NC(=O)c2ccc(S(=O)(=O)N3CCc4ccccc4C3)cc2)s1	?	4%
COc1cccc(-c2nn(C)c3sc(C(=O)NCc4ccc(OC)cc4OC)cc23)c1	?	-1%
CCCCc1ccc(C2C(C#N)=C(N)SC(N)=C2C#N)s1	32µM*	?
CCc1nnc(NC(=O)CCc2ccc(C)o2)s1	-3%	1%
